In the library only some 2.4% were active in any assay of this set; here they are far more common.
APOBEC3A inh – inhibitors of human APOBEC3A DNA deaminase; recombinant A3A, FAM/TAMRA ssDNA deamination fluorescence; inhibition, % at 20 µM; AID 493011; P31941; hit rate 0.41% among 330,000;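 active = at least 40% inhibition at 20 µM here, with at most 30% in a related deaminase screen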
CendR NRP1 mod – modulators of CendR peptide binding to human neuropilin-1 | FAM-RPARPAR peptide binding to NRP-1, fluorescence polarization | inhibition, % at 25 µM | hit rate 0.85% among 360,000 | AID 602438;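 active = inhibition or corrected inhibition above about 18%, plus a signal ratio from 0.5 to 1.5, limit read from the data, passing the limit was not always enough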
ADAM10 inh – inhibitors of human ADAM10. O14672. recombinant ADAM10, EDANS/DABCYL FRET peptide cleavage, 3 h. inhibition, % at 7 µM. hit rate 0.62% among 370,000;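 active = inhibition above a per-campaign cutoff equal to the mean of compounds falling between control-based bounds plus 3 SD, cut at about 20% in these data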
ADAM17 inh – inhibits human ADAM17; P78536; recombinant ADAM17, EDANS/DABCYL FRET peptide cleavage; inhibition, % at 6.95 µM; hit rate 0.83% among 370,000; AID 720648;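 active = inhibition above the mean of compounds lying between control limits plus 3 SD, set per campaign, cut at about 8.5% in these data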
Target sequence (P78536 215-824 limits assumed): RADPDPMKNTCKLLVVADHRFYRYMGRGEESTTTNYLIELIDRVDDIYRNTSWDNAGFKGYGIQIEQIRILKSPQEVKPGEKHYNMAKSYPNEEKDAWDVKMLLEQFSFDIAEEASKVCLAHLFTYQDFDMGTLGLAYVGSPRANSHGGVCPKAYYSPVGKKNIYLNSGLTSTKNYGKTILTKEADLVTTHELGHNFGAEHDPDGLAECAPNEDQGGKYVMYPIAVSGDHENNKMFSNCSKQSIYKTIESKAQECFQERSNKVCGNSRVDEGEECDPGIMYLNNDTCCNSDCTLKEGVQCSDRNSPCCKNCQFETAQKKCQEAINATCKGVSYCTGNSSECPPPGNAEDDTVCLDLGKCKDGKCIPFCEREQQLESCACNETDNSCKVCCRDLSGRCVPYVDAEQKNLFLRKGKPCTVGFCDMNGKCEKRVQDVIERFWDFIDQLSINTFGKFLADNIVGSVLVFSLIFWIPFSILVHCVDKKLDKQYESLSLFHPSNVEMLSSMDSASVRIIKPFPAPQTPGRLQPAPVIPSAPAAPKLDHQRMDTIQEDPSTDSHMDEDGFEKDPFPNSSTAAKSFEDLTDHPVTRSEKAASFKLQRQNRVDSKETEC
APOBEC3G inh – APOBEC3G (human) deaminase inhibition. Q9HC16. recombinant A3G, ssDNA deamination FAM/TAMRA fluorescence. inhibition, % at 20 µM. hit rate 0.28% among 330,000. AID 493012;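 active = inhibition of at least 40% at 20 µM, with no more than 30% in the related APOBEC3A deaminase screen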
ADAM10 confirm – human ADAM10 inhibition, confirmation; shares compounds with ADAM10 inh; ADAM10 QFRET peptide cleavage, EDANS fluorescence; inhibition, % at 6.95 µM; hit rate 1% among 2,100; AID 743208;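 active = inhibition above about 20% chosen separately for each screening run, limit read from the data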
ADAM17 counter – counter-screen for ADAM10 exosite inhibitors: inhibitors of human ADAM17. AID 743214. inhibition, % at 6.95 µM. shares compounds with ADAM10 inh. ADAM17 QFRET peptide cleavage, EDANS fluorescence. hit rate 0.5% among 2,100;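 active = mean triplicate inhibition above the solvent-only control wells' mean plus 3 SD, cut at about 12% in these data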
ADAM10 counter – counter-screen for ADAM17 exosite inhibitors: inhibitors of human ADAM10; shares compounds with ADAM17 inh; recombinant ADAM10, EDANS/DABCYL FRET peptide cleavage, 3 h; inhibition, % at 6.95 µM; hit rate 47% among 2,900;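 active = mean inhibition over the triplicate runs exceeds the activity threshold set in the earlier primary screen, cut at about 20% in these data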
ADAM17 confirm – human ADAM17 inhibition, confirmation | inhibition, % at 6.95 µM | recombinant ADAM17, EDANS/DABCYL QFRET peptide cleavage | hit rate 65% among 2,900 | shares compounds with ADAM17 inh;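 active = mean inhibition across replicates above the hit cutoff set in the primary screen, cut at about 8.5% in these data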
Each line names hits and unclear results; the compound was inactive in the other large screens (follow-up assays come after a bar, where shown).

CCCCCCCCNS(=O)(=O)/C=C/c1ccccc1CNC(=O)OC(C)(C)C	ADAM10 inh 20.9, ADAM17 inh 10.7 (no result: APOBEC3A inh, CendR NRP1 mod, APOBEC3G inh) | ADAM10 confirm inactive | ADAM17 counter inactive | ADAM10 counter 31.4 | ADAM17 confirm 14.9
CC1(Cc2ccccc2OC(F)(F)F)C(=O)Nc2ccc(OC(F)(F)F)cc21 (centres undefined)	none (no result: APOBEC3A inh, APOBEC3G inh)
Cc1ccccc1NS(=O)(=O)c1c(C(=O)N2CCCCCC2)c(C)n(C)c1C	none
CC(C)(C)c1ccc(S(=O)(=O)N2CCCC(C(=O)NCc3cccs3)C2)cc1 (centres undefined)	none (no result: APOBEC3A inh, CendR NRP1 mod, APOBEC3G inh)
C=CC[C@@H](CC(=O)NCCO)C(=O)N[C@@H](COC(=O)[C@@H](CC=C)Cc1ccc(F)cc1)Cc1c[nH]c2ccccc12	none
CC(C)CN1C(=O)C[C@]2(C(=O)N(C)c3ccc(NS(=O)(=O)C4CC4)cc32)C1c1ccccc1 (some centres undefined)	none (no result: APOBEC3A inh, CendR NRP1 mod, APOBEC3G inh)
O=C(c1cccs1)N1CCc2c([nH]c3ccccc23)C1c1ccc(Cl)cc1 (centres undefined)	ADAM10 inh 30.9, ADAM17 inh 18.8 | ADAM10 confirm inactive | ADAM17 counter inactive | ADAM10 counter inactive | ADAM17 confirm 11.3
O=C(CN(c1cccc([N+](=O)[O-])c1)S(=O)(=O)c1ccccc1)NCc1cccnc1	none
COc1ccccc1NC(=O)c1ccc(S(=O)(=O)N(C)c2ccccc2)cc1	none
COc1ccc(C2CC(c3ccccc3)=NN2C(=O)COC(=O)c2cccnc2Cl)cc1 (centres undefined)	ADAM10 inh 19.9, ADAM17 inh 8.9 | ADAM10 confirm inactive | ADAM17 counter inactive | ADAM10 counter inactive | ADAM17 confirm 9.3
CC(C)(C)OC(=O)NCCCCCNC(=O)c1[nH]cnc1C(=O)Nc1ccc(Cl)cc1	ADAM10 inh 31, ADAM17 inh 14 | ADAM10 confirm inactive | ADAM17 counter inactive | ADAM10 counter 39 | ADAM17 confirm 22
C[C@@H]1CCN(C2CC2)S(=O)(=O)c2ccc(N3CCC[C@H]3C)cc2O1	none (no result: APOBEC3A inh, CendR NRP1 mod, APOBEC3G inh)
Cc1ccccc1S(=O)(=O)Cc1ccc(C(=O)N2CCN(c3cccc(C)c3C)CC2)o1	ADAM10 inh 22, ADAM17 inh 9.0 | ADAM10 confirm inactive | ADAM17 counter inactive | ADAM10 counter inactive | ADAM17 confirm 12
CN1CCC(N(C)S(=O)(=O)c2ccc(NC(=O)COc3ccc(Cl)cc3)cc2)CC1	none
CCOC(=O)CC(=O)Nc1ccc(C(=O)OCC)cc1	none
Cc1ccccc1-c1cnc(C(O)c2ccc(C(C)(C)C)cc2)[nH]1 (centres undefined)	none (no result: APOBEC3A inh, APOBEC3G inh)
CCOC(=O)c1ccc(NC(=O)Cn2nnc(-c3ccccc3C)n2)cc1	ADAM10 inh 22, ADAM17 inh 10 | ADAM10 confirm inactive | ADAM17 counter inactive | ADAM10 counter 41 | ADAM17 confirm 24
COc1ccc(Cl)cc1-c1n[nH]c(=S)n1C1CCCCC1	ADAM10 inh 29, ADAM17 inh 8.7 | ADAM10 confirm inactive | ADAM17 counter inactive | ADAM10 counter 34 | ADAM17 confirm 21
COCCOC(=O)c1c(C)n(C)c2ccc(OC(=O)c3c(OC)cccc3OC)cc12	ADAM10 inh 21, ADAM17 inh 10 | ADAM10 confirm inactive | ADAM17 counter inactive | ADAM10 counter inactive | ADAM17 confirm 9.1
O=C(c1ccc(C#Cc2ccccc2)o1)N1CCN(c2ccccn2)CC1	CendR NRP1 mod 40.3, ADAM10 inh 21.9 | ADAM10 confirm inactive | ADAM17 counter inactive
CCOC(=O)[C@]12CCCCC/C=C\1N(Cc1ccc(OC)cc1)C(=O)[C@H]2CC(=O)NCc1cccc(C(F)(F)F)c1	ADAM10 inh 21, ADAM17 inh 11 (no result: APOBEC3A inh, CendR NRP1 mod, APOBEC3G inh) | ADAM10 confirm inactive | ADAM17 counter inactive | ADAM10 counter 34 | ADAM17 confirm 14
COc1ccc(S(=O)(=O)N2CCC(c3cc(-c4cccc5ccccc45)n[nH]3)CC2)cc1	ADAM10 inh 24.9, ADAM17 inh 10.9 | ADAM10 confirm inactive | ADAM17 counter inactive | ADAM10 counter inactive | ADAM17 confirm 9.1
